The campaign covered roughly 69,000 compounds. About 8,600 (12%) showed an effect of 50% or more. This excerpt belongs to a sample that is enriched for strong results.
test system: Plasmodium berghei; experiment: Screen against P. berghei liver stage (PbLuc), transformed with Luciferase, at 10uM; type: functional, HepG2; settings: tested at 10 uM

Q: Which INHIBITION does the source give for `CCOCc1nnc2n1CCN(Cc1c(C)noc1C)CC2` here?
A: Its INHIBITION is 30.3%.

Q: For `Cc1nc(-c2ccc(S(=O)(=O)N3CCSCC3)cc2)co1`, which INHIBITION is on record?
A: The INHIBITION was 49.4%.

Q: For `CCOc1ccc(CN2CCC(c3[nH]ncc3C)C2)cc1CO` (stereo not given), which INHIBITION is on record?
A: The INHIBITION was 14.65%.

Q: With `CN1CCOC(C(=O)Nc2nc(-c3ccccc3F)n[nH]2)C1` (stereo not given) as the molecule, how does the INHIBITION read?
A: The INHIBITION was -35.9%.

Q: With `CN(Cc1ccncc1)C1COC2(CCN(c3ncc(F)cn3)CC2)C1` (stereo not given) as the molecule, how does the INHIBITION read?
A: Its INHIBITION is 37.8%.

Q: For `CC(=O)NCCn1ccnc1-c1cccc(C(C)N(C)C)c1` (stereo not given), which INHIBITION is on record?
A: The INHIBITION was 30.3%.

Q: For `COc1ccc(CN2CC(n3cccn3)C2)cc1F`, which INHIBITION is on record?
A: Its INHIBITION is 4.34%.

Q: With `COc1cccc(CC2CN(C3CCCCC3)CCO2)c1` (stereo not given) as the molecule, how does the INHIBITION read?
A: Its INHIBITION is 36.2%.

Q: With `Cc1cc(Br)c2c(c1)C1(CC(=O)Nc3c1cnn3C(C)C)C(=O)N2` (stereo not given) as the molecule, how does the INHIBITION read?
A: The INHIBITION was -34.8%.

Q: Which INHIBITION does the source give for `C=Cc1ccc(C(=O)N2CCCC(Nc3ccccc3)C2)cc1` (stereo not given) here?
A: The INHIBITION was 50.3%.

Q: With `CCC(=O)c1ccc(OCC(=O)NCC2CC(CC)=NO2)cc1` (stereo not given) as the molecule, how does the INHIBITION read?
A: The INHIBITION was 52.6%.

Q: How did the INHIBITION turn out when `Cc1nc(Nc2ccccn2)cc(C2CCCN2C2CCOCC2)n1` (stereo not given) was run?
A: Its INHIBITION is 20.8%.

Q: For `COc1ccc(-n2ccc(C(=O)NCCN3CCCC(C)C3)n2)cc1` (stereo not given), which INHIBITION is on record?
A: Its INHIBITION is 62.1%.

Q: How did the INHIBITION turn out when `Cc1cc(C(=O)NS(C)(=O)=O)ccc1I` was run?
A: The INHIBITION was 52%.

Q: With `O=C(CCc1cccs1)N1CCC(N2CCNC2=O)CC1` as the molecule, how does the INHIBITION read?
A: The INHIBITION was 27.8%.

Q: With `Cc1nc(N2CCCC2)nc2c1CN(C(C)C)CC2` as the molecule, how does the INHIBITION read?
A: Its INHIBITION is -10.4%.

Q: Which INHIBITION does the source give for `CN1CCN(C(=O)c2cc(C#N)cs2)c2ccccc2C1` here?
A: The INHIBITION was -91.4%.

Q: Which INHIBITION does the source give for `CCc1nc(C2CCCN(C(=O)c3ccc(O)nc3)C2)no1` (stereo not given) here?
A: The INHIBITION was 43.2%.

Q: For `O=C(c1ccc2[nH]ccc2c1)N1CCCSCC1CN1CCCC1` (stereo not given), which INHIBITION is on record?
A: Its INHIBITION is 59.8%.

Q: How did the INHIBITION turn out when `COc1ccc(Oc2ccc(C(F)(F)F)cn2)cc1CN1CCCC1` was run?
A: Its INHIBITION is 63.7%.

Q: Which INHIBITION does the source give for `CC(C)CN1CCc2[nH]cnc2C12CCN(C(=O)c1ccccn1)CC2` here?
A: Its INHIBITION is 55%.

Q: Which INHIBITION does the source give for `C1CC(CN2CCOCC3(CCN(C4CCOCC4)C3)C2)CCO1` (stereo not given) here?
A: Its INHIBITION is 40.9%.

Q: With `NC(=O)C1CCN(C(=O)c2cccn2Cc2cccs2)CC1` as the molecule, how does the INHIBITION read?
A: Its INHIBITION is -12.1%.

Q: How did the INHIBITION turn out when `c1cnn(Cc2ccc(CN3CCC4(CCCNC4)C3)cc2)c1` (stereo not given) was run?
A: The INHIBITION was 3.96%.

Q: Which INHIBITION does the source give for `COCCC1(C(=O)O)CCCN(C(=O)c2cc(F)ccc2OC)C1` (stereo not given) here?
A: The INHIBITION was 79.7%.

Q: Which INHIBITION does the source give for `NC(=O)c1cn(CC2CC2)c(C2CC2)n1` here?
A: The INHIBITION was -2.03%.

Q: `Cc1nn(C)c2c(=O)n(C(C)C)c(NCC3CCCO3)nc12` (stereo not given) was tested. Which INHIBITION did it give?
A: The INHIBITION was 3.58%.

Q: For `COCCNC(=O)NC(=O)CNc1c(F)cccc1N1CCCC1`, which INHIBITION is on record?
A: The INHIBITION was -32.5%.

Q: For `Cc1noc(C)c1CN1CCn2cc(CN3CCOCC3)nc2C1`, which INHIBITION is on record?
A: The INHIBITION was -50%.

Q: For `COCCC(=O)N1CCN(CC2CC2)c2ncccc2C1`, which INHIBITION is on record?
A: Its INHIBITION is 55.7%.

Q: Which INHIBITION does the source give for `CC(C)(CO)Nc1c(NCc2ccncc2)c(=O)c1=O` here?
A: Its INHIBITION is 32.8%.

Q: For `Cc1ccc(C2NC(=O)c3cc(C(C)C)sc3N2)cc1` (stereo not given), which INHIBITION is on record?
A: The INHIBITION was -4.92%.

Q: With `CCO[C@H]1CO[C@@]2(CCN(Cc3ccc4c(c3)OCO4)C2)C1` as the molecule, how does the INHIBITION read?
A: Its INHIBITION is -20.8%.

Q: `Cc1nc(N2CCN(C)CC2)ncc1C(=O)N1CC[C@](C)(O)[C@H](C)C1` was tested. Which INHIBITION did it give?
A: The INHIBITION was -10.2%.

Q: `c1cnc(CC2COCCN(C3CCCCC3)C2)cn1` (stereo not given) was tested. Which INHIBITION did it give?
A: Its INHIBITION is 14%.

Q: `CCN(CCC(F)(F)F)C(=O)Nc1cccc(N2CCOCC2)c1` was tested. Which INHIBITION did it give?
A: The INHIBITION was 3.47%.

Q: For `CCC(CC)C(=O)NC1CCCc2nc(N3CCOCC3)ncc21` (stereo not given), which INHIBITION is on record?
A: The INHIBITION was 7.52%.

Q: With `O=C(NCC1CC1)C1CSCN1S(=O)(=O)c1cc(F)cc(F)c1` (stereo not given) as the molecule, how does the INHIBITION read?
A: Its INHIBITION is 27.7%.

Q: How did the INHIBITION turn out when `O=C(CCc1ccsc1)N1CCCC(N2CCNC2=O)C1` (stereo not given) was run?
A: The INHIBITION was -5.26%.

Q: `O=C(c1cscn1)N1CC[C@H]2C[C@@H](c3ccncn3)O[C@@H]2C1` was tested. Which INHIBITION did it give?
A: Its INHIBITION is 43.9%.

Q: For `CCC(=O)NCC(=O)NCC1(O)CCC(C(C)(C)C)CC1` (stereo not given), which INHIBITION is on record?
A: The INHIBITION was 38.3%.

Q: How did the INHIBITION turn out when `Cn1c2c(c(=O)n1C)CN(C(=O)c1ccncc1F)CCC2` was run?
A: The INHIBITION was 25.8%.

Q: `c1ccc(CCCN2CC(n3cccn3)C2)cc1` was tested. Which INHIBITION did it give?
A: Its INHIBITION is -5.81%.

Q: `O=C(NCc1ccnc(OCC(F)(F)F)c1)NCC1COCCO1` (stereo not given) was tested. Which INHIBITION did it give?
A: The INHIBITION was 4.12%.

Q: `O=C(c1ccc(-c2ccc(O)nc2)s1)N1CCCCCC1` was tested. Which INHIBITION did it give?
A: Its INHIBITION is -13.87%.

Q: For `NC(=O)c1cc(C2CCCN(C(=O)CCc3ccncc3)C2)n[nH]1` (stereo not given), which INHIBITION is on record?
A: The INHIBITION was -51.5%.

Q: For `c1coc(CN2CCc3nnc(COc4cncnc4)n3CC2)c1`, which INHIBITION is on record?
A: Its INHIBITION is 10.6%.

Q: For `CNC(=O)N1CCC2(CC1)c1ncc(C)n1CCN2C`, which INHIBITION is on record?
A: The INHIBITION was 48.4%.

Q: With `Cc1nc(CN2CCCC(CCc3ccccc3C)C2)c[nH]1` (stereo not given) as the molecule, how does the INHIBITION read?
A: The INHIBITION was 47.6%.

Q: How did the INHIBITION turn out when `COc1ccc(C(=O)N2CCOCC(CO)C2)cc1N1CCOCC1` (stereo not given) was run?
A: The INHIBITION was 49.9%.

Q: Which INHIBITION does the source give for `N#Cc1ccc(OCCCN2CCOC(Cn3cncn3)C2)cc1` (stereo not given) here?
A: Its INHIBITION is 36.1%.

Q: Which INHIBITION does the source give for `Cc1oc(-c2ccccc2)nc1CN1CCC(c2ccnn2C)CC1` here?
A: Its INHIBITION is 69.7%.

Q: `O=C(NCCN1CCC(c2cccs2)CC1)Nc1cccs1` was tested. Which INHIBITION did it give?
A: Its INHIBITION is 9.54%.

Q: For `CCCS(=O)(=O)NCC(C)c1ccc(F)c(F)c1` (stereo not given), which INHIBITION is on record?
A: Its INHIBITION is 10%.

Q: For `NS(=O)(=O)CCNC(=O)c1cc2ccccc2nc1N1CCCC1`, which INHIBITION is on record?
A: Its INHIBITION is 2.91%.

Reference: ChEMBL document CHEMBL4513216, “Probing the Open Global Health Chemical Diversity Library for Multistage-Active Starting Points for Next-Generation Antimalarials” (ACS Infect Dis, 2020)
